p53null 39C kill: kills p53 null cells at the nonpermissive temperature | H1299 p53-null (neo) cells, 39C, ATPlite viability, 24 h | Potency, µM (doses to about 46.1 µM), inactives show top-dose activity, negative = cell killing, hits mostly cytotoxic | AID 904 | actives 0.97% (n = 55,000);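 note: 0% = DMSO only and -100% = full killing by 100 µM tamoxifen; nearly all actives have a fitted effect of over 50% in size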
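ATP-luminescence viability readout (ATPlite, 20 min RT) after 24 hr compound treatment at 39C of H1299-neo or H1299-p53A138V cells; titration up to 46 uM; normalized to DMSO and 100 uM tamoxifen; Hill-fit AC50.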
p53null 32C tox: kills p53 null cells at the permissive temperature; AID 903; Potency, µM (titrated, usually from 46.1 µM), for the others: top-dose activity change, negative = cytotoxicity, usual class: cytotoxic; H1299-neo p53 null cells, ATP luminescence, 24 h, 32C; actives 0.62% (n = 55,000);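 note: 0% = DMSO only and -100% = full killing by 100 µM tamoxifen; nearly all actives have a fitted effect of over 55% in size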
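Overnight 37C seeding (600 cells/well) of H1299-neo preceded a 24 hr, 32C exposure to compounds up to 46 uM. ATP levels, read by luminescence after 20 min at RT, indicated surviving cells.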
PMP22 txn: modulators of PMP22 gene transcription in S16 Schwann cells; S16 Pmp22-F2sN Schwann cells, FLuc/NLuc coincidence luminescence, 24 h; Potency, µM (doses to about 57.5 µM), for inactives: top-dose activity change, negative = inhibition, most hits filed as inhibitors; actives 2% (n = 43,000); AID 1508649; active = clear falling dose curves in both reporters; inconclusive = both reporters move, but less clearly or upward; inactive = either reporter flat; the % is the NLuc reporter signal
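Luminescent read-out of sequential FLuc and NLuc signals from a reporter embedded in the Pmp22 3' UTR of S16 Schwann cells, taken after 24 h compound exposure at 37C; compounds reducing both signals score as inhibitors of expression.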
S16 F2sN tox: toxic to S16 Pmp22-F2sN Schwann cells | S16 Pmp22-F2sN Schwann cells (luciferase reporters placed in the Pmp22 gene) viability, CellTiter-Glo, 24 h | Potency, µM (top dose mostly 57.5 µM), without a hit: at the highest dose activity change, negative = cytotoxicity, hits mostly cytotoxic | actives 0.48% (n = 43,000); note: nearly all actives have a fitted effect of over 65% in size
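Rat S16 Schwann reporter line, 24 h treatment with library compounds delivered at 23 nL per well. Cell viability by CellTiter-Glo luminescence.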
pS6 MEF inh: mTORC1 pathway inhibition measured by phospho-rpS6. Potency, µM (series often up to 38.3 µM), inactives show at the highest dose activity change, negative = inhibition, hits mostly inhibitors. AID 493208. Tsc2-/- p53-/- MEF, phospho-rpS6 immunofluorescence/PI, 24 h. actives 0.78% (n = 44,000);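 note: plate controls were DMSO for no effect and rapamycin for full effect; nearly all actives have a fitted effect of over 50% in size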
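Compounds act on Tsc2-/-, p53-/- fibroblasts carrying an empty vector for 24 h before fixation and dual staining for phospho-S6 and DNA (propidium iodide). Values are percentages of cells above a rapamycin-defined pS6/PI threshold.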
An asterisk follows results filed as active. Sampled rows, rich in hits. Any-hit rate of the full collection: about 3.2%. Unless noted, calls come from the whole dose curve; as a rule, active = well fitted curve in the direction sought with a large enough effect; inconclusive = small, poorly fitted or top-dose-only effect, or another doubt; inactive = no such curve, though single readings can be large; an effect the other way counts as inactive or inconclusive. Unless noted, % is set by controls: 0 for no effect and ±100 for the full control effect; potency is the fitted concentration of half-maximal effect.

What do the screens show for `CCCOc1ccc(NC(=O)CC2C(=O)N(c3cccc(C)c3)C(=O)N2CCc2ccncc2)cc1` (configuration not stated)?
p53null 39C kill: 3.4%; p53null 32C tox: -1.7%; pS6 MEF inh: -2.3%

What do the screens show for `Cc1ccc(S(=O)(=O)Nc2cc3c(cc2N2CCOCC2)n(C)c(=O)n3C)cc1`?
p53null 39C kill: -14.0%; p53null 32C tox: -1.5%; pS6 MEF inh: -17.5%

What do the screens show for `COc1ccc2cc(CNc3ccc(C)cc3)c(=O)n(CC(=O)Nc3ccc(C)cc3Cl)c2c1`?
p53null 39C kill: -10.7%; p53null 32C tox: 0.7%; PMP22 txn: inconclusive; S16 F2sN tox: -1.3%; pS6 MEF inh: -5.3%

What do the screens show for `CCn1c(=N)n(CCOc2ccc(Br)cc2)c2ccccc21`?
p53null 39C kill: 12.6%; p53null 32C tox: -20.9%; PMP22 txn: inconclusive; S16 F2sN tox: inconclusive; pS6 MEF inh: 13.1µM*

What do the screens show for `Cc1cn2c(=O)cc(COC(=O)c3cccc(NC(=O)c4ccc(C(C)(C)C)cc4)c3)nc2s1`?
p53null 39C kill: 0.794µM*; p53null 32C tox: 2.51µM*; PMP22 txn: 2.5%; S16 F2sN tox: 8.9%; pS6 MEF inh: 8.0%

How did O=C(c1ccccc1Cl)N(Cc1ccco1)c1ccccn1 do in these assays?
p53null 39C kill: -17.8%; p53null 32C tox: -3.6%; PMP22 txn: 5.0%; S16 F2sN tox: 4.9%; pS6 MEF inh: -0.2%

What do the screens show for `Cc1cccc(C(=O)Nc2c(C(=O)NCc3ccc(Cl)cc3)sc3nc(C)cc(C)c23)c1`?
p53null 39C kill: inconclusive; p53null 32C tox: -19.7%; PMP22 txn: inconclusive; S16 F2sN tox: inconclusive; pS6 MEF inh: 13.1µM*

What do the screens show for `CCOc1ccccc1NC(=O)c1cnc(N2CCOCC2)c2ccccc12`?
p53null 39C kill: 45.1%; p53null 32C tox: -3.3%; PMP22 txn: -16.3%; S16 F2sN tox: -4.6%; pS6 MEF inh: -4.0%

Results for COc1ccccc1CNC(=O)c1nnn(CC(=O)Nc2c(C)cccc2C)c1N ?
p53null 39C kill: 5.1%; p53null 32C tox: -3.9%; PMP22 txn: -22.2%; S16 F2sN tox: -3.1%; pS6 MEF inh: 4.5%

How did Cc1ccc(OC(=O)c2cc(-c3ccc(Cl)cc3)on2)c(C)c1 do in these assays?
p53null 39C kill: -1.6%; p53null 32C tox: 0.4%; PMP22 txn: -7.4%; S16 F2sN tox: -0.6%; pS6 MEF inh: -3.6%

Results for Cc1cc(C)c(S(=O)(=O)NCCc2csc3nc(-c4ccc(Cl)cc4)nn23)c(C)c1 ?
p53null 39C kill: 20µM*; p53null 32C tox: 46.0%; PMP22 txn: inconclusive; S16 F2sN tox: inconclusive; pS6 MEF inh: -3.2%

Results for O=c1cc(-c2ccccc2)nc2cc(-c3ccc(F)cc3)[nH]n12 ?
p53null 39C kill: inconclusive; p53null 32C tox: inconclusive; PMP22 txn: -9.1%; S16 F2sN tox: 25.1µM*; pS6 MEF inh: -24.6%

How did Cc1cccc(C(=O)Nc2ccc(C(=O)OCc3cc(=O)n4c(C)csc4n3)cc2)c1 do in these assays?
p53null 39C kill: inconclusive; p53null 32C tox: inconclusive; PMP22 txn: inconclusive; S16 F2sN tox: 0.7%; pS6 MEF inh: 4.5%

Results for CCc1ccc(NC(=O)Cn2c(=O)n(-c3ccccc3)c(=O)c3ccc(C(=O)NCc4ccc5c(c4)OCO5)cc32)cc1 ?
p53null 39C kill: -15.3%; p53null 32C tox: -14.2%; PMP22 txn: inconclusive; S16 F2sN tox: 5.4%; pS6 MEF inh: inconclusive

Results for Cc1cccc(-n2nnnc2S(C)(=O)=O)c1 ?
p53null 39C kill: 22.1%; p53null 32C tox: 14.1µM*; PMP22 txn: 6.7µM*; S16 F2sN tox: 5.01µM*; pS6 MEF inh: 0.414µM*

How did CN(C)c1ccc(C(=O)Nc2sc(Nc3ccccc3)nc2C(N)=O)cc1 do in these assays?
p53null 39C kill: inconclusive; p53null 32C tox: inconclusive; PMP22 txn: -16.9%; S16 F2sN tox: -1.1%; pS6 MEF inh: 4.65µM*

How did Cc1ccc(NS(=O)(=O)c2ccc3nc(-c4ccccc4)[nH]c3c2)c(Br)c1 do in these assays?
p53null 39C kill: -20.9%; p53null 32C tox: -5.7%; PMP22 txn: -4.0%; S16 F2sN tox: -3.7%; pS6 MEF inh: -20.2%

What do the screens show for `CCN(CC)CCCNC(=O)c1nn(-c2ccc(C)cc2)c(=O)c2c1c1ccccc1n2C`?
p53null 39C kill: 19.6%; p53null 32C tox: 3.6%; PMP22 txn: inconclusive; S16 F2sN tox: inconclusive; pS6 MEF inh: inconclusive

What do the screens show for `CSc1n[nH]c(NCc2ccc(Cl)cc2)n1`?
p53null 39C kill: 2.7%; p53null 32C tox: -26.2%

What do the screens show for `Cc1ccc(CSc2nc3ccc(NC(=O)COc4ccc(F)cc4)cc3s2)cc1`?
p53null 39C kill: -10.5%; p53null 32C tox: 0.8%; PMP22 txn: -8.3%; S16 F2sN tox: 6.5%; pS6 MEF inh: -1.0%

What do the screens show for `COc1ccc(NC(=O)c2oc3ccc4c(c3c2C)C(=O)CC(C)(C)O4)cc1OC`?
p53null 39C kill: 3.16µM*; p53null 32C tox: 12.6µM*; PMP22 txn: inconclusive; S16 F2sN tox: 5.8%; pS6 MEF inh: 1.0%

Results for Cc1ccc(Sc2c(C)nn(C(=O)c3ccc(Cl)cc3)c2C)cc1 ?
p53null 39C kill: 9.2%; p53null 32C tox: 13.2%; PMP22 txn: -14.3%; S16 F2sN tox: -6.2%; pS6 MEF inh: 4.2%

Results for Cc1ccc(-c2nc(C)c(CCNS(=O)(=O)c3ccccc3F)s2)cc1 ?
p53null 39C kill: 39.3%; p53null 32C tox: 14.5%; PMP22 txn: -65.7%; S16 F2sN tox: inconclusive; pS6 MEF inh: -1.8%

What do the screens show for `O=C(O)c1ccc2nc(-c3cc4cccc(O)c4oc3=O)[nH]c2c1`?
p53null 39C kill: inconclusive; p53null 32C tox: 10µM*; PMP22 txn: -1.8%; S16 F2sN tox: inconclusive; pS6 MEF inh: 3.7%

How did Cc1ccc(Nc2nc(Nc3ccc(C)c(C)c3)nc(N3CCOCC3)n2)cc1C do in these assays?
p53null 39C kill: 24.4%; p53null 32C tox: -4.2%; PMP22 txn: -0.3%; S16 F2sN tox: inconclusive; pS6 MEF inh: 1.04µM*

What do the screens show for `COc1cc(CNc2ccc3[nH]c(=O)[nH]c3c2)cc(Br)c1OCc1ccc(F)cc1`?
p53null 39C kill: -15.1%; p53null 32C tox: -29.2%; PMP22 txn: 1.89µM*; S16 F2sN tox: inconclusive; pS6 MEF inh: -20.5%

How did COc1cc(/C=N/O)ccc1OCc1ccc(C(=O)O)cc1 do in these assays?
p53null 39C kill: 8.91µM*; p53null 32C tox: 12.6µM*

How did CCCOc1cccc(C(=O)Nc2cc(-c3ccccc3)no2)c1 do in these assays?
p53null 39C kill: 42.4%; p53null 32C tox: 23.9%; PMP22 txn: -2.5%; S16 F2sN tox: -24.9%; pS6 MEF inh: inconclusive

From PubChem
